Sampled rows, rich in hits. Any-hit rate of the full collection: about 1.3%.
NTR1 ag = agonists of human NTR1, primary screen, imaging, U2OS cells, beta-arrestin-GFP, high content; NTR1-U2OS beta-arrestin-GFP spot imaging, agonist mode; Neurotensin receptor type 1 (Homo sapiens), P30989; activation, % at 20 µM; 330,000 compounds, 0.17% hits; AID 493036, 2011;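 active = activation at or above 40% of the spot to cytoplasm intensity ratio, with at least 20 cells analyzed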;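 note: 0% = DMSO without peptide and 100% = 100 nM NTR1 peptide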
Target sequence (P30989 whole entry, looked up): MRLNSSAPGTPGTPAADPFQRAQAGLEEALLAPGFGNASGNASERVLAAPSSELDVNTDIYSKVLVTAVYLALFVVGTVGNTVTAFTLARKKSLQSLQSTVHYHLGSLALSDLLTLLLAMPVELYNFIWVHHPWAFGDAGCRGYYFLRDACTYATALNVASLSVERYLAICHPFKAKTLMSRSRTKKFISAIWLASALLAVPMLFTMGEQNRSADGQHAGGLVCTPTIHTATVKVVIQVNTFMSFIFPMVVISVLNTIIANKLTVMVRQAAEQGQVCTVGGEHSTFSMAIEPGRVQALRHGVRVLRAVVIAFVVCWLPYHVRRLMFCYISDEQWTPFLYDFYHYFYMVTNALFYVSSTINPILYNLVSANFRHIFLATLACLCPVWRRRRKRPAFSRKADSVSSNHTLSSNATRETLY
VLA-4 inh = inhibition in human VLA-4 binding assay, primary screen, VLA-4 allosteric modulator project, MLPCN library, flow cytometry, VLA-4 expressing cells; Integrin alpha-4 (Homo sapiens), P13612; ligand binding flow cytometry; inhibition, % (about 7 µM as worked out from the volumes in the protocol); 330,000 compounds, 0.2% hits; AID 2557, 2010; in the data active = inhibition above about 50%
GRK2 aptamer HTS = compounds blocking aptamer binding on GRK2 – biochemical, human GRK2, bead flow cytometry, HTS, primary screen. 330,000 compounds, 0.59% hits. inhibition of aptamer binding, % at 10 µM. Beta-adrenergic receptor kinase 1 (Homo sapiens), P25098. AID 488847, 2010. FAM-aptamer displacement from GRK2;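 active = inhibition of aptamer binding above 40%, roughly 3 SD of noise, on plates passing a quality check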;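 note: median bead fluorescence of bound FAM aptamer so fluorescent compounds give negative values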
Beta2AR agonist = beta2AR agonists driving receptor internalization, primary screen, cell-based, FAP fluorogen, flow cytometry. Beta-2 adrenergic receptor (Homo sapiens), P07550. Am2.2-beta2AR cells. response, % (concentration not given with the values). 340,000 compounds, 0.43% hits;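 active = response above a set limit, near 3 SD of response in nonfluorescent compounds, cut at about 42% in these data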
A1 inh = caspase 3/7 activation in MEF A1-2A-BIM cells, primary screen, A1 inhibitor project, cell-based, luminescence, HTS. Caspase-Glo 3/7 luminescence, 3 h; percent of clofoctol response, vehicle zero. caspase activation, % (concentration not given with the values). 330,000 compounds, 0.066% hits. AID 2462, 2010;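 active = over half of replicate activation scores above 10%, or exactly half above 10 with the replicate mean above 10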
GRK2 CP1 = GRK2 aptamer-displacing inhibitors, retest, confirmation, biochemical, cherry pick 1, bead flow cytometry; aptamer displacement, % at 10 µM; shares compounds with GRK2 aptamer HTS; 2,000 compounds, 4% hits; bead-bound GRK2, FAM-aptamer displacement; AID 504451, 2011;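 active = aptamer displacement above 40%, near three times the noise of non-fluorescent compounds, on plates passing quality checks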;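 note: negative values mostly reflect intrinsic compound fluorescence rather than true enhancement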
Aptamer quench SP = aptamer fluorescence quenching in GRK2 counter-screen | 2,000 tested, under 10 active | Carboxyfluorescein RNA aptamer on beads, flow cytometry quenching; hits give low values | fluorescence response (% of DMSO), % at 10 µM | shares compounds with GRK2 aptamer HTS;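 active = compounds that quench the bead-bound fluorescent RNA probe, cutting fluorescence to under half of the solvent control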;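 note: counterscreen run without GRK2 so only probe quenching by compound is measured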
GRK2 confirm 2 = GRK2 aptamer-displacing inhibitors, hit retest, confirmation, biochemical, cherry pick 2, bead flow cytometry; inhibition of aptamer binding, % at 10 µM; bead-bound GRK2, FAM-aptamer displacement; shares compounds with GRK2 aptamer HTS; AID 504782, 2011; 360 tested, under 10 active;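 active = inhibition of aptamer binding above 40%, about triple the noise seen with nonglowing compounds, on plates passing quality control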;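 note: negative values mostly come from compounds that fluoresce themselves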
FAM quench SP = quenches fluorescent RNA aptamer, GRK2 hit artifact. shares compounds with GRK2 aptamer HTS. carboxyfluorescein RNA aptamer beads, flow cytometry quenching; hits give low values. fluorescence response vs DMSO, % at 10 µM. 360 tested, under 10 active. AID 588494;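 active = response vs DMSO under 50%, meaning signal dropped by over half, treated as fluorescence quencher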;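 note: labelled aptamer on streptavidin beads without GRK2 as a quench counter-screen; 100% = bead fluorescence of DMSO wells and lower means quenching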
Numbers without * were called inactive; i = inactive; u = inconclusive; x = no result given.

SMILES	NTR1 ag	VLA-4 inh	GRK2 aptamer HTS	Beta2AR agonist	A1 inh	GRK2 CP1	Aptamer quench SP	others
Cc1cccc(NS(=O)(=O)c2ccc(C)c(C(=O)NCC(c3cccs3)N(C)C)c2)c1 (stereo unspecified)	0.8	x	x	6.5	x	x	x
CN(C)C1=NC[C@H](Cc2ccccc2)N1CC1CCCCCC1	-0.8	6.8	0.0	-3.0	0.2	x	x
CN(C)C(=O)CN(c1ccc2c(c1)OCO2)S(C)(=O)=O	-0.2	17.3	47.0*	-5.8	2.5	4.4	103.0
Cc1ccc(S(=O)(=O)NCC(=O)OCc2csc(-c3ccccc3)n2)cc1	2.1	5.8	0.0	10.9	-0.3	x	x
N#CCCN(C(=O)COC(=O)c1cc(=O)[nH]c2ccccc12)c1ccccc1	-1.3	9.9	45.0*	-1.9	0.1	-0.5	101.0
COCCNC(=O)CN1CCN(S(=O)(=O)c2ccc3c(c2)CCCC3)CC1	-1.9	-3.6	0.0	-8.1	0.1	x	x
O=C(N=Nc1c(O)[nH]c2ccc(Cl)cc12)c1cc(-c2cccs2)nc2ccccc12	x	-5.4	0.0	47.1*	0.3	-7.1	96.5
Cc1ccnc(NC(=O)CCC(=O)c2cc(C)sc2C)c1	-0.5	-211.2	2.0	-64.1	-0.7	x	x
C/C(=N\Nc1nc2ccccc2[nH]1)c1ccc(N2CCOCC2)cc1	3.0	1.8	52.0*	8.8	-2.1	-0.4	100.7
COc1cc(/C=C(/C#N)c2nc3ccccc3[nH]2)ccc1OCc1ccc(C(=O)O)o1	-0.6	-17.6	0.0	39.6	-0.2	x	x
COc1ccccc1S(=O)(=O)n1cc(Cc2ccccc2)c(N)n1	0.7	2.6	74.0*	10.3	0.5	-11.3	97.5
O=C1CC(=O)N(Cc2ccco2)C(=S)N1	-0.5	16.0	68.0*	-4.5	1.0	-4.5	98.6
CCC12CCC3c4ccc(O)cc4CCC3C1CC(O)C2O (stereo unspecified)	x	x	x	1.7	x	x	x
Cc1ccc(C(=O)NC2CCCCCC2)cc1N1CCCC1=O	0.5	7.0	2.0	-2.0	-0.3	x	x
Cc1ccc2cc(C3C(C#N)=C(N)Oc4c3ccc3cccnc43)c(=O)[nH]c2c1 (stereo unspecified)	0.3	2.4	97.0*	-3.6	-0.3	-3.0	110.4
Cc1onc(-c2ccccc2Cl)c1C(=O)NNC(=O)c1ccccc1F	1.0	0.6	0.0	-1.6	1.3	x	x
O=C(Nc1cccc(-c2ccc(N3CCOCC3)nn2)c1)c1ccccc1Cl	-0.2	2.8	1.0	11.8	-3.8	1.2	101.6
Cc1oc(/C=N/NC(=O)CC2(C)OCCO2)cc1Br	1.0	-2.8	35.0	-1.6	-0.4	0.5	98.6
CS(=O)(=O)c1ccc(Cl)c(NC(=O)c2cccc(-n3cnnn3)c2)c1	1.6	11.0	2.0	-11.9	-0.1	x	x
CC(Nc1nc(-c2cccc(Br)c2)cs1)c1nc2cc(Cl)c(N3CCCCC3)cc2n1CCOCCO (stereo unspecified)	9.7	10.5	3.0	-0.6	0.5	2.5	99.7
CN(C)CCCN(C(=O)c1ccc(S(=O)(=O)N2CCCCC2)cc1)c1nc2cc3c(cc2s1)OCO3	3.0	20.8	15.0	23.7	0.0	-13.7	101.4
Cc1cc(C)n2nc(SCC(=O)N(CC(C)C)c3c(N)n(CC(C)C)c(=O)[nH]c3=O)nc2n1	2.2	3.0	1.0	-2.1	0.3	x	x
CC1CCCC(C)N1C(=O)COC(=O)/C=C/c1ccc(Br)o1 (stereo unspecified)	-2.2	7.5	43.0*	-4.7	-1.1	6.8	98.0
CC(=O)Nc1nnc(CCS(=O)(=O)c2ccc(Cl)cc2)s1	x	x	x	3.6	x	x	x
CCN(CC)CCCn1c2c(c(SCC(=O)Nc3ccccc3Cl)nc1=O)CCC2	2.0	8.8	0.0	-11.4	0.0	x	x
SMILES	NTR1 ag	VLA-4 inh	GRK2 aptamer HTS	Beta2AR agonist	A1 inh	GRK2 CP1	Aptamer quench SP	others
Cc1ccc(C)c(S(=O)(=O)NCCCc2ccccc2)c1	-0.1	7.5	81.0*	6.5	-1.1	0.4	109.2
CCOc1ccc(CCNC(=O)c2ccc3nc(N4CCOCC4)sc3c2)cc1OCC	-0.5	16.9	0.0	-4.2	-0.8	x	x
O=C(c1cc(-c2ccc(Br)cc2)on1)N1CCc2ccccc2C1	1.5	0.3	5.0	3.0	0.2	x	x
COc1ccc(-c2nn(-c3ccccc3)cc2/C=C2/SC(=S)N(CCC(=O)O)C2=O)c(C)c1	1.4	1.9	80.0*	9.4	0.4	-0.4	97.5
CCN(CC)C(=O)Cn1cc(C(=O)C(=O)N2CCc3ccccc32)c2ccccc21	1.6	1.2	40.0	2.1	-0.9	-0.6	100.0
Cc1ccc(CNC(=O)CN2CCN(c3ccc(F)cc3)CC2)cc1	0.6	2.6	43.0*	4.0	-1.5	2.3	97.4
O=C(c1ccc(-c2ccc([N+](=O)[O-])cc2)o1)N1CCCCC1	1.8	-0.7	6.0	-8.7	0.3	x	x
CCC1Oc2ccccc2N(CC(=O)NCCCN2CCCCC2C)C1=O (stereo unspecified)	0.1	0.4	61.0*	10.3	0.5	-8.8	111.2
COc1ccc(CC2S/C(=N/N=C/c3ccc(O)cc3)NC2=O)cc1 (stereo unspecified)	2.3	0.6	100.0*	-2.2	-0.3	0.6	96.0
COC(=O)C(C)n1cnc2c(nnn2-c2cccc(OC)c2)c1=O (stereo unspecified)	-0.8	9.5	2.0	4.0	0.2	x	x
CCCCn1c(N)c(N(CC(C)C)C(=O)C2=NN(c3cc(C)ccc3C)C(=O)CC2)c(=O)[nH]c1=O	0.4	-0.1	0.0	8.5	0.1	x	x
CCS(=O)(=O)c1ncc(Cl)c(C(=O)Nc2ccc(C)cc2)n1	1.0	17.1	0.0	0.1	u	x	x
